Data on four compounds can be found in PubChem BioAssay (EPA / NIEHS).

Calls of active or inactive are those of the source. Rule for the calls: active = hit-call score of the fitted dose curve at least 0.9, where 1 is the maximum; inactive = score below 0.9.

Holding throughout (settings): mRNA level, 48 h; actives raise or lower the signal
Read-out in test [1]: JUN Transcription Factor, JUN (gene 3725)
In words: LTEA_HepaRG_JUN: Life Technologies and Expression Analysis (LTEA) Assay for JUN Transcription Factor using HepaRG (AID 2283513). The procedure, abridged:
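Read-out is JUN transcript level by TaqMan qRT-PCR, normalized to ACTB, GAPDH and POLR2A, after 48 h chemical treatment of HepaRG cells. Concentration-response spanned eight half-log points up to 100 uM in 0.5% DMSO.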

Read-out in test [2]: Lipase C (LIPC), LIPC (gene 3990)
Nature of the test: LTEA_HepaRG_LIPC: Life Technologies and Expression Analysis (LTEA) Assay for Lipase C (LIPC) using HepaRG (AID 2283514). In short, it runs like this:
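HepaRG, 48 h exposure, 8-pt half-log series from 100 uM in 0.5% DMSO, duplicates. Readout: LIPC mRNA by Fluidigm qRT-PCR, housekeeping-normalized (ACTB/GAPDH/POLR2A). Gain or loss fitted bidirectionally against DMSO baseline.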

Read-out in test [3]: Lipoprotein lipase (LPL), LPL (gene 4023)
Nature of the test: LTEA_HepaRG_LPL: Life Technologies and Expression Analysis (LTEA) Assay for Lipoprotein lipase (LPL) using HepaRG (AID 2283515). In short, it runs like this: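 HepaRG, 48 h exposure, 8-pt half-log dilutions from 100 uM, 0.5% DMSO vehicle, duplicates; qRT-PCR (Fluidigm array) of LPL mRNA vs housekeeping genes; bidirectional curve fit relative to DMSO baseline.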

Read-out in test [4]: MicroRNA 122 (MIR122), gene 406906
In words: LTEA_HepaRG_MIR122: Life Technologies and Expression Analysis (LTEA) Assay for MicroRNA 122 (MIR122) using HepaRG (AID 2283516). Note: the transcript read is the microRNA miR-122. In short, it runs like this:
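Human liver HepaRG cultures receive test chemicals for 48 h at eight half-log concentrations from 100 uM. Expression is quantified by qRT-PCR with ACTB/GAPDH/POLR2A normalization and fitted bidirectionally against 0.5% DMSO.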

Read-out in test [5]: matrix metalloproteinase-10 (MMP10), MMP10 (gene 4319)
In words: LTEA_HepaRG_MMP10: Life Technologies and Expression Analysis (LTEA) Assay for matrix metalloproteinase-10 (MMP10) using HepaRG (AID 2283517). In short, it runs like this: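 Transcript levels come from Fluidigm qRT-PCR normalized to three housekeeping genes, with curves fitted bidirectionally against 0.5% DMSO. Human HepaRG cells were dosed for 48 hours at concentrations up to 100 uM.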

Read-out in another test: MYC, MYC (gene 4609)
In words: LTEA_HepaRG_MYC: Life Technologies and Expression Analysis (LTEA) Assay for MYC using HepaRG (AID 2283518). The procedure, abridged: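 Expression changes were scored by TaqMan qRT-PCR with ACTB, GAPDH and POLR2A normalization. Cultures in serum-free induction medium received duplicate 8-point concentration series, highest 100 uM, for 48 h; DMSO (0.5%) served as baseline.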

Read-out in test [6]: matrix metalloproteinase-3 (MMP3), MMP3 (gene 4314)
Nature of the test: LTEA_HepaRG_MMP3: Life Technologies and Expression Analysis (LTEA) Assay for matrix metalloproteinase-3 (MMP3) using HepaRG (AID 2283519). In short, it runs like this:
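qRT-PCR read-out of MMP3 mRNA (normalised to three housekeeping genes) in HepaRG liver cells after 48 h chemical exposure; 8-point half-log series, top 100 uM, 0.5% DMSO vehicle. Bidirectional curve fitting against DMSO baseline.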

Read-out in test [7]: Paternally Expressed 10 (PEG10), PEG10 (gene 23089)
Nature of the test: LTEA_HepaRG_PEG10: Life Technologies and Expression Analysis (LTEA) Assay for Paternally Expressed 10 (PEG10) using HepaRG (AID 2283520).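 For AC50: differentiated HepaRG human liver cells in serum-free induction medium with 0.5% DMSO; PEG10 transcript by qRT-PCR normalised to ACTB GAPDH and POLR2A.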 The procedure, abridged: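 Human HepaRG cultures are dosed for 48 h across an eight-point half-log series starting at 100 uM, with 0.5% DMSO as vehicle and baseline. Gain or loss of PEG10 transcript is measured by qRT-PCR and fitted in both directions.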

Read-out in test [8]: Protein phosphatase 2A (PPP2R4), PTPA (gene 5524)
In words: LTEA_HepaRG_PPP2R4: Life Technologies and Expression Analysis (LTEA) Assay for Protein phosphatase 2A (PPP2R4) using HepaRG (AID 2283522). In short, it runs like this: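 Cells were plated, cultured 48 h, switched to serum-free induction medium, then dosed for 48 h (8 points, max 100 uM, 0.5% DMSO). RNA was isolated and PPP2R4 expression measured by TaqMan qRT-PCR.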

Read-out in test [9]: Phosphatase and tensin (PTEN), PTEN (gene 5728)
In words: LTEA_HepaRG_PTEN: Life Technologies and Expression Analysis (LTEA) Assay for Phosphatase and tensin (PTEN) using HepaRG (AID 2283523). In short, it runs like this: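 HepaRG, 48 h exposure, 8-pt half-log series from 100 uM top, 0.5% DMSO vehicle, duplicates. Readout: Fluidigm qRT-PCR of PTEN transcript; housekeeping normalization (ACTB, GAPDH, POLR2A). Gain or loss fitted relative to DMSO baseline.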

Read-out in test [10]: solute carrier (SLC22A1), SLC22A1 (gene 6580)
In words: LTEA_HepaRG_SLC22A1: Life Technologies and Expression Analysis (LTEA) Assay for solute carrier (SLC22A1) using HepaRG (AID 2283524).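 For AC50: differentiated human HepaRG liver cells in serum-free induction medium.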 In short, it runs like this:
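qRT-PCR readout (TaqMan, Fluidigm arrays) of SLC22A1 transcript, normalized to three housekeeping genes; bidirectional curve fit relative to 0.5% DMSO vehicle. Differentiated human HepaRG cells, 48 h chemical exposure, top concentration 100 uM, half-log steps, eight points.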

Read-out in test [11]: Pyruvate Dehydrogenase Kinase 4 (PDK4), PDK4 (gene 5166)
Nature of the test: LTEA_HepaRG_PDK4: Life Technologies and Expression Analysis (LTEA) Assay for Pyruvate Dehydrogenase Kinase 4 (PDK4) using HepaRG (AID 2283525). In short, it runs like this:
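HepaRG (human liver line), 48 h chemical exposure, 8-pt half-log CRC top 100 uM, 0.5% DMSO vehicle, duplicates. Readout: TaqMan qRT-PCR of PDK4 mRNA, housekeeping-normalized; gain/loss fit relative to DMSO baseline.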

Read-out in test [12]: NAD(P)H dehydrogenase [quinone] 1 (NQO1), NQO1 (gene 1728)
Nature of the test: LTEA_HepaRG_NQO1: Life Technologies and Expression Analysis (LTEA) Assay for NAD(P)H dehydrogenase [quinone] 1 (NQO1) using HepaRG (AID 2283526). In short, it runs like this:
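Transcript induction or suppression is quantified by qRT-PCR in human HepaRG liver cells dosed for 48 hours. Eight half-log concentrations topping at 100 uM are used, with 0.5% DMSO as vehicle and baseline.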

Read-out in test [13]: Nuclear factor erythroid 2-related factor 2 (Homo sapiens) (UniProt Q16236)
In words: LTEA_HepaRG_NFE2L2: Life Technologies and Expression Analysis (LTEA) Assay for Nuclear factor erythroid 2-related factor 2 (NFE2L2) Transcription Factor using HepaRG (AID 2283527). In short, it runs like this:
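HepaRG, 48 h dosing, 8-pt half-log series from 100 uM in 0.5% DMSO, duplicates. Read-out: NFE2L2 mRNA by qRT-PCR (ACTB/GAPDH/POLR2A normalization). Bidirectional curve fit vs DMSO baseline.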

Read-out in test [14]: succinate dehydrogenase complex iron sulfur subunit B (SDHB), SDHB (gene 6390)
In words: LTEA_HepaRG_SDHB: Life Technologies and Expression Analysis (LTEA) Assay for succinate dehydrogenase complex iron sulfur subunit B (SDHB) using HepaRG (AID 2283528). The procedure, abridged: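 SDHB transcript level read by TaqMan qRT-PCR, housekeeping-normalised (ACTB, GAPDH, POLR2A), after 48 h chemical treatment of plated HepaRG cells; eight concentrations top 100 uM, half-log steps, 0.5% DMSO, duplicates; fitted both directions against DMSO.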

Read-out in test [15]: Signal transducer and activator of transcription 3 (Homo sapiens) (UniProt P40763)
Nature of the test: LTEA_HepaRG_STAT3: Life Technologies and Expression Analysis (LTEA) Assay for Signal transducer and activator of transcription (STAT3) using HepaRG (AID 2283529). The procedure, abridged: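 HepaRG, 48 h exposure, 8-pt half-log series (top 100 uM), 0.5% DMSO vehicle, duplicates. Readout: STAT3 transcript by Fluidigm qRT-PCR, housekeeping-normalized; bidirectional fit vs DMSO baseline.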

Read-out in test [16]: solute carrier (SLCO1B1), SLCO1B1 (gene 10599)
Nature of the test: LTEA_HepaRG_SLCO1B1: Life Technologies and Expression Analysis (LTEA) Assay for solute carrier (SLCO1B1) using HepaRG (AID 2283530). In short, it runs like this:
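Human HepaRG cultures treated for 48 h with an eight-concentration half-log series topping at 100 uM; SLCO1B1 measured by qRT-PCR and fitted bidirectionally relative to DMSO.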

Read-out in test [17]: sulfotransferase 2A1 (SULT2A1), SULT2A1 (gene 6822)
Nature of the test: LTEA_HepaRG_SULT2A1: Life Technologies and Expression Analysis (LTEA) Assay for sulfotransferase 2A1 (SULT2A1) using HepaRG (AID 2283531). In short, it runs like this:
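Gene-expression endpoint in a human liver cell line: SULT2A1 mRNA change after 48 h chemical treatment, curves fitted in both directions relative to 0.5% DMSO vehicle. Concentrations spanned eight half-log steps from 100 uM.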

Read-out in test [18]: Transforming Growth Factor (TGFA), TGFA (gene 7039)
Nature of the test: LTEA_HepaRG_TGFA: Life Technologies and Expression Analysis (LTEA) Assay for Transforming Growth Factor (TGFA) using HepaRG (AID 2283532). In short, it runs like this: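 qRT-PCR read-out of TGFA transcript, normalized to three housekeeping genes, fitted bidirectionally against 0.5% DMSO baseline. Human HepaRG cultures received chemicals for 48 h at eight half-log concentrations, top 100 uM.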

Read-out in test [19]: Nuclear factor NF-kappa-B p105 subunit (Homo sapiens) (UniProt P19838)
In words: LTEA_HepaRG_NFKB1: Life Technologies and Expression Analysis (LTEA) Assay for Nuclear Factor Kappa B Subunit 1 (NFKB1) using HepaRG (AID 2283521).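 Note: differentiated human HepaRG liver cells in serum-free induction medium.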 In short, it runs like this: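 NFKB1 transcript was measured by TaqMan qRT-PCR on Fluidigm arrays, normalised to three housekeeping genes and fitted in both directions against 0.5% DMSO. HepaRG cells were dosed in duplicate for 48 h in serum-free induction medium, eight half-log steps from 100 uM.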

Chain of Signal transducer and activator of transcription 3 (Homo sapiens) (P40763 whole entry, looked up): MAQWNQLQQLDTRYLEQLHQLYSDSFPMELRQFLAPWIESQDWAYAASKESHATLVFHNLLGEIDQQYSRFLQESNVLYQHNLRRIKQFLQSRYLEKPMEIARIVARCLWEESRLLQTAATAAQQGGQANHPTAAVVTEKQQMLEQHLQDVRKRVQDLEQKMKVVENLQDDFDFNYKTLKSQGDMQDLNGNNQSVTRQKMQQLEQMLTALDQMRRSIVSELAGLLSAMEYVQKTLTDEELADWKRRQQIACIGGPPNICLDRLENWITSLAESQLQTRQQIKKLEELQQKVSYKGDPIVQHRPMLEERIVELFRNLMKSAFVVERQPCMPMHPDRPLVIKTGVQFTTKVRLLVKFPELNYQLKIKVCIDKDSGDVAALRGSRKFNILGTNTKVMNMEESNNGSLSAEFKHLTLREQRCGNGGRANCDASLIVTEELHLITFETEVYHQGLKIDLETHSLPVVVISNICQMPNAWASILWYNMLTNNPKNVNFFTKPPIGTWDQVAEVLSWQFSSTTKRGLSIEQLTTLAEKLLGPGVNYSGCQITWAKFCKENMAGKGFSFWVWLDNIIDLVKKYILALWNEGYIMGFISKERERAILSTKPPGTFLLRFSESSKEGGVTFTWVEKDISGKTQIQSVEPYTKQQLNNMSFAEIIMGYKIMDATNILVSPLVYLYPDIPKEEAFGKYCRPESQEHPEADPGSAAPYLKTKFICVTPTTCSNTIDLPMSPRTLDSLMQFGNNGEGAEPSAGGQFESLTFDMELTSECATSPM
Chain of Nuclear factor erythroid 2-related factor 2 (Homo sapiens) (Q16236 whole entry, looked up): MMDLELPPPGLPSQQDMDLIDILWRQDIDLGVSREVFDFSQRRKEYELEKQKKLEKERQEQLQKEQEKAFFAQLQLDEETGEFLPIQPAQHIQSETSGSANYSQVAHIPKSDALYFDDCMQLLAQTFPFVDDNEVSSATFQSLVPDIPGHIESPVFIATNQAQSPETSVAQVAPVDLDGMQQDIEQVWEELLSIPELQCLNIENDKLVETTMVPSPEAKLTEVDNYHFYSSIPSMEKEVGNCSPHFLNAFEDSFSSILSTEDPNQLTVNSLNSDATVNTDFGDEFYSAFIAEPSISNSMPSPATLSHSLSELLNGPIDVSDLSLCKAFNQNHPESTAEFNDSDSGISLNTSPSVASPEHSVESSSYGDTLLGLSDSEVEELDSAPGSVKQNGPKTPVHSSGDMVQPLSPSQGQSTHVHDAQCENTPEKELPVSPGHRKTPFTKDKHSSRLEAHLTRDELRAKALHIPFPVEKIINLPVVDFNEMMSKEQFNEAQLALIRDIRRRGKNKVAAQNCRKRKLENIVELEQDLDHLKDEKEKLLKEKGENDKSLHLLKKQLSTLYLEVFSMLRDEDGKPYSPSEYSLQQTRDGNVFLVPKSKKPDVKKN
Chain of Nuclear factor NF-kappa-B p105 subunit (Homo sapiens) (P19838 whole entry, looked up): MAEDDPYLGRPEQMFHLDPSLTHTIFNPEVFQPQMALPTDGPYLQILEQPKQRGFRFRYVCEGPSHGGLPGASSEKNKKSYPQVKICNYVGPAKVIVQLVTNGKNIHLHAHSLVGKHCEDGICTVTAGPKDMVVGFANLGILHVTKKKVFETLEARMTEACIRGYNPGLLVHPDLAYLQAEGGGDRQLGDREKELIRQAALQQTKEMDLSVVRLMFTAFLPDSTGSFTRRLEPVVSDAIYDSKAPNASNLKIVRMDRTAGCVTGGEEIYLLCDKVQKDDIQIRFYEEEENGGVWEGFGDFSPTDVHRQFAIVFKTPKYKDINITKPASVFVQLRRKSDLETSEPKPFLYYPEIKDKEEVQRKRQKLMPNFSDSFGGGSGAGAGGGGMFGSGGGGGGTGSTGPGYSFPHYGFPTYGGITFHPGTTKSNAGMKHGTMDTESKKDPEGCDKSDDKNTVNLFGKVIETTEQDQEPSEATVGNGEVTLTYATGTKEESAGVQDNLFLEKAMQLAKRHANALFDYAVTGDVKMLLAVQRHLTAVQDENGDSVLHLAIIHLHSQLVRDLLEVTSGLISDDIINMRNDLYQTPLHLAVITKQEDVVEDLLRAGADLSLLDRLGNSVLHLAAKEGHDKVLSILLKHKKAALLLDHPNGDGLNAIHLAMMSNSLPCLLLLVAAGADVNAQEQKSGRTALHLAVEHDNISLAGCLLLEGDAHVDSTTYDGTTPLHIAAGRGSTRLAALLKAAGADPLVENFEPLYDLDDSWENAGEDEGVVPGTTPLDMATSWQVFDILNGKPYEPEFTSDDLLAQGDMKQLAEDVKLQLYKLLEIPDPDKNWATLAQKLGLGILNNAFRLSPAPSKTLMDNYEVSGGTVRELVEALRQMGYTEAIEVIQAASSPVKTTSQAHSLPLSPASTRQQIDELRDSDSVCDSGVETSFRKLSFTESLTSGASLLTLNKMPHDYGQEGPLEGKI

As to `Nc1cc(Cl)cc(C(=O)O)c1Cl`, the outcome in [1] was “inactive”; in test [2], “inactive”; in test [3], “inactive”; in test [4] it was “inactive”; in [5], “inactive”; with MYC, MYC (gene 4609), “inactive”. Further, the compound was called inactive in test [6], in test [7], in test [8], in test [9], in test [10] and in test [11]. The result in test [12], in test [13], in test [14], in [15], in [16] and in test [17] was inactive. Besides, in test [18], the compound was called inactive.
In the case of `Nc1ccc(N=Nc2ccccc2)cc1`, the outcome is “inactive” in [1]; “inactive” in test [5]; “inactive” with MYC, MYC (gene 4609); “inactive” in test [6]; “inactive” in test [12]; “inactive” in test [13]. For the same compound, the compound was classed as inactive in test [15] and in test [18]. In addition, the AC50 (as a rule, the concentration at which the activity in the assay is half-maximal) in [2] was 12.8 µM (active); in test [3], 22.3 µM (active); in [4], 18.1 µM (active); in test [7], 18.4 µM (active); in test [8], 21.1 µM (active); in test [9], 25 µM (active). The AC50 in test [10] is 13.6 µM (active); in test [11], 13.4 µM (active); in test [14], 18.8 µM (active); in [17], 22.4 µM (active).
In the case of `Clc1ccc(Cl)c(Cl)c1`, the outcome in test [1] was “inactive”; in test [2] it was “inactive”; in test [4], “inactive”; in test [5], “inactive”; with MYC, MYC (gene 4609), “inactive”; in test [6], “inactive”. Further, the compound was called inactive in test [8], in test [9], in [11], in test [12], in test [13] and in [14]. Further, the compound was called inactive in test [15] and in test [18]. Further, the AC50 was 50 µM (active) in [3], 50 µM (active) in test [7] and 83.5 µM (active) in test [17].
In the case of `[Cl-].[Cl-].[Hg+2]`, the outcome in test [1] was “inactive”; in [2], “inactive”; in [3], “inactive”; in [4], “inactive”; in test [5], “inactive”; with MYC, MYC (gene 4609) it was “inactive”. The call in [6], in test [7], in [19], in [8], in test [10] and in test [11] was inactive. In addition, the outcome in [12], in [13], in test [14], in test [15], in [17] and in test [18] was inactive.
